The text below walks through data of PubChem BioAssay (NCATS).

Results filed as inconclusive are left out. Where a call stands in place of a potency, no number is given. The source made the active and inactive calls. Calls come from the whole dose curve; as a rule, active = well fitted curve in the direction sought with a large enough effect; inconclusive = small, poorly fitted or top-dose-only effect, or another doubt; inactive = no such curve, though single readings can be large; an effect the other way counts as inactive or inconclusive.

Glucagon-like peptide 1 receptor (Homo sapiens), sequence (P43220 whole entry, looked up): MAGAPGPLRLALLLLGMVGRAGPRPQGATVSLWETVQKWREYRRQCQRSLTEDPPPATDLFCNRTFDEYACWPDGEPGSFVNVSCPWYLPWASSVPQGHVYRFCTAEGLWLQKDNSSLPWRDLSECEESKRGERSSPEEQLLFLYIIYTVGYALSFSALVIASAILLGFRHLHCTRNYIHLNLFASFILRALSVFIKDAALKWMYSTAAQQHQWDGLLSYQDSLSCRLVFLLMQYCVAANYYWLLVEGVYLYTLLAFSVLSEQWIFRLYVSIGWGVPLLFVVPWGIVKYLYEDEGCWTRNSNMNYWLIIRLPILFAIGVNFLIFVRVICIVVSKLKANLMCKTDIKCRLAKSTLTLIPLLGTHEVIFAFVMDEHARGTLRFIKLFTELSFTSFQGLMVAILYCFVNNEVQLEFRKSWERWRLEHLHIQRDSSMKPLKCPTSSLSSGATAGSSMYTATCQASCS

The first assay concerns the target Glucagon-like peptide 1 receptor (Homo sapiens) (UniProt P43220). Kind of assay: qHTS of GLP-1 Receptor Agonists: LOPAC Validation (AID 624148).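 Note: higher luminescence signal means agonism.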 Particulars: GLP-1R agonist cell assay; series mostly up to 46.1 µM. The method, boiled down:
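HEK293 cells stably co-expressing a cAMP-responsive luciferase reporter and a hypersensitive GLP-1R were plated 12 h at 37 °C and exposed to compounds for 4-6 hr at 37 °C, 5% CO2. Luminescence was read 12 min after adding detection reagent.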
(In general: Quantitative high-throughput screening tests each substance at several concentrations.)
Consider `CNC1(C)C2CCC(C2)C1(C)C` (stereo unspecified), for which the outcome was inactive.

Turning to `c1cc(CN2CCCCC2)cc(OCCCNc2nc3ccccc3s2)c1`, the compound was called inactive.

For the compound `CCN1CCc2nc(N)oc2CC1`, the compound was classed as inactive.

As for `NC1=NCC2c3ccccc3Cc3ccccc3N12` (stereo unspecified), the compound was classed as inactive.

In the case of `CNCCC(Oc1ccccc1OC)c1ccccc1` (stereo unspecified), the compound was classed as inactive.

Regarding `C[C@@H](O)[C@H]1C(=O)N2C(C(=O)O)=C(SCCN=CN)C[C@H]12`, the compound was classed as inactive.

`COc1cc(C(=O)OCCCN2CCCN(CCCOC(=O)c3cc(OC)c(OC)c(OC)c3)CC2)cc(OC)c1OC`: the result was inactive.

For the compound `C(=C\c1ccccc1)/CN1CCN(C(c2ccccc2)c2ccccc2)CC1`, the compound was classed as inactive.

Turning to `O=C(CCNNC(=O)c1ccncc1)NCc1ccccc1`, the compound was classed as inactive.

In the case of `CN(C)CCCN1c2ccccc2Sc2ccccc21`, the call was inactive.

For the compound `C[C@]12CC[C@@H]3c4ccc(O)cc4C[C@@H](CCCCCCCCCS(=O)CCCC(F)(F)C(F)(F)F)[C@H]3[C@@H]1CC[C@@H]2O` (stereo partly specified), the call was inactive.

In the case of `c1cnc(N2CCN(Cc3ccc4c(c3)OCO4)CC2)nc1`, the compound was classed as inactive.

Test system in another assay: not listed separately
Kind of assay: qHTS of Nrf2 Activators: LOPAC Validation (AID 624149). The note with it: Nrf2/ARE reporter cell assay; series mostly up to 46.1 µM. Summed up: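 AREc32_Fluc cells, 1000/well, OPTI-MEM + 5% FBS, o/n 37 deg C 5% CO2; compound pin-transfer, 24 hr 37 deg C; Steady-Glo 30 min RT, luminescence read.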
With `NC(=O)c1ncn([C@@H]2O[C@H](CO)[C@@H](O)[C@H]2O)c1O`, the call was inactive.

Turning to `CC(C)(C)c1ccc(C(=O)CCCN2CCC(OC(c3ccccc3)c3ccccc3)CC2)cc1`, the result was inactive.

For the compound `N[C@@H](COP(=O)(O)O)C(=O)O`, the result was inactive.

For the compound `CCN(CC)CC(=O)Nc1c(C)cccc1C`, the call was inactive.

As for `Cc1cccc(C)c1NC(=O)C(C)N` (stereo unspecified), the compound was called inactive.

Take `CSc1ccc(C(=O)c2[nH]c(=O)[nH]c2C)cc1`: the call was inactive.

As for `Brc1c(NC2=NCCN2)ccc2nccnc12`, the result was inactive.

For `CCC(=O)c1ccc2c(c1)N(CCCN(C)C)c1ccccc1S2`, the outcome was inactive.

In the case of `CCn1cc(C(=O)O)c(=O)c2cc3c(cc21)OCO3`, the compound was classed as inactive.

On to `CC(C)(C)NCC(O)c1cc(O)cc(O)c1` (stereo unspecified), for which the compound was called inactive.

Take `CC(C(=O)O)c1ccc(CC2CCCC2=O)cc1` (stereo unspecified): the result was inactive.

As for `NC(Cc1ccc(Cl)cc1)C(=O)O` (stereo unspecified), the compound was classed as inactive.

Consider `CCO/C([O-])=N/c1c[n+](N2CCOCC2)no1`, for which the compound was classed as inactive.

Consider `CCc1c(C)[nH]c2c1C(=O)C(CN1CCOCC1)CC2` (stereo unspecified), for which the call was inactive.

On to `CCN(Cc1ccncc1)C(=O)C(CO)c1ccccc1` (stereo unspecified), for which the call was inactive.

In the case of `C[C@H](CS)C(=O)N1CCC[C@H]1C(=O)O`, the outcome was inactive.

Take `CC(N=C(NC#N)Nc1ccncc1)C(C)(C)C` (stereo unspecified): the outcome was inactive.

In the case of `Cc1ccc(Cl)c(Nc2ccccc2C(=O)O)c1Cl`, the compound was classed as inactive.

For the compound `FC(F)(F)c1ccccc1-n1ccnc1`, the compound was called inactive.

On to `CC(C)COCC(CN(Cc1ccccc1)c1ccccc1)N1CCCC1` (stereo unspecified), for which the compound was classed as inactive.

As to `CCOC(=O)c1cnc2c(cnn2CC)c1NN=C(C)C`, the result was inactive.

Consider `CNC1(C)C2CCC(C2)C1(C)C` (stereo unspecified), for which the call was inactive.

Regarding `c1cc(CN2CCCCC2)cc(OCCCNc2nc3ccccc3s2)c1`, the result was inactive.

Regarding `CCN1CCc2nc(N)oc2CC1`, the result was inactive.

With `NC1=NCC2c3ccccc3Cc3ccccc3N12` (stereo unspecified), the call was inactive.

As for `CNCCC(Oc1ccccc1OC)c1ccccc1` (stereo unspecified), the compound was classed as inactive.

Regarding `C[C@@H](O)[C@H]1C(=O)N2C(C(=O)O)=C(SCCN=CN)C[C@H]12`, the compound was called inactive.

With `COc1cc(C(=O)OCCCN2CCCN(CCCOC(=O)c3cc(OC)c(OC)c(OC)c3)CC2)cc(OC)c1OC`, the call was inactive.

In the case of `C(=C\c1ccccc1)/CN1CCN(C(c2ccccc2)c2ccccc2)CC1`, the result was inactive.

With `O=C(CCNNC(=O)c1ccncc1)NCc1ccccc1`, the result was inactive.

With `CN(C)CCCN1c2ccccc2Sc2ccccc21`, the compound was called inactive.

Consider `C[C@]12CC[C@@H]3c4ccc(O)cc4C[C@@H](CCCCCCCCCS(=O)CCCC(F)(F)C(F)(F)F)[C@H]3[C@@H]1CC[C@@H]2O` (stereo partly specified), for which the outcome was inactive.

As to `c1cnc(N2CCN(Cc3ccc4c(c3)OCO4)CC2)nc1`, the outcome was inactive.

Test system in another assay: not listed separately
Kind of assay: HTS Assay for Allosteric Antagonists of the Human D2 Dopamine Receptor: Hit Validation in HTRF (AID 624455). Particulars: Cells stably expressing D1 dopamine receptor, inhibition mode; series mostly up to 46.1 µM. Summed up:
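HTRF read-out; cells stably expressing D1 receptor; hits scored for inhibition of D1-mediated response. Primary screen: calcium flux, force-coupled inducible Hek293 Trex D2 line, antagonism vs EC80 dopamine.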
Background: Time-resolved FRET reads energy transfer from a long-lived donor to a nearby acceptor.
In the case of `NC(=O)c1ncn([C@@H]2O[C@H](CO)[C@@H](O)[C@H]2O)c1O`, the Potency entry is “inactive”.

Consider `CC(C)(C)c1ccc(C(=O)CCCN2CCC(OC(c3ccccc3)c3ccccc3)CC2)cc1`, for which the Potency result is “inactive”.

In the case of `N[C@@H](COP(=O)(O)O)C(=O)O`, the Potency entry is “inactive”.

Consider `CCN(CC)CC(=O)Nc1c(C)cccc1C`, for which the Potency result was “inactive”.

`Cc1cccc(C)c1NC(=O)C(C)N` (stereo unspecified): the Potency entry is “inactive”.

Take `CSc1ccc(C(=O)c2[nH]c(=O)[nH]c2C)cc1`: the Potency entry is “inactive”.

`Brc1c(NC2=NCCN2)ccc2nccnc12`: the Potency result was “inactive”.

Regarding `CCC(=O)c1ccc2c(c1)N(CCCN(C)C)c1ccccc1S2`, the Potency entry was “inactive”.

Regarding `CCn1cc(C(=O)O)c(=O)c2cc3c(cc21)OCO3`, the Potency entry is “inactive”.

Consider `CC(C)(C)NCC(O)c1cc(O)cc(O)c1` (stereo unspecified), for which the Potency entry is “inactive”.

`CC(C(=O)O)c1ccc(CC2CCCC2=O)cc1` (stereo unspecified): the Potency result is “inactive”.

Consider `NC(Cc1ccc(Cl)cc1)C(=O)O` (stereo unspecified), for which the Potency entry is “inactive”.

On to `CCO/C([O-])=N/c1c[n+](N2CCOCC2)no1`, for which the Potency entry is “inactive”.

On to `CC1=C(C)C(=O)C(CCCCC#CCCCC#CCO)=C(C)C1=O`, for which the Potency entry was “inactive”.

Consider `CCc1c(C)[nH]c2c1C(=O)C(CN1CCOCC1)CC2` (stereo unspecified), for which the Potency result is “inactive”.

In the case of `CCN(Cc1ccncc1)C(=O)C(CO)c1ccccc1` (stereo unspecified), the Potency result was “inactive”.

Turning to `C[C@H](CS)C(=O)N1CCC[C@H]1C(=O)O`, the Potency entry is “inactive”.

For `CC(N=C(NC#N)Nc1ccncc1)C(C)(C)C` (stereo unspecified), the Potency entry was “inactive”.

For the compound `COC(=O)C1=C(C)NC(C)=C(C(=O)OCCN(C)Cc2ccccc2)C1c1cccc([N+](=O)[O-])c1` (stereo unspecified), the Potency result is “inactive”.

In the case of `Cc1ccc(Cl)c(Nc2ccccc2C(=O)O)c1Cl`, the Potency result was “inactive”.

With `FC(F)(F)c1ccccc1-n1ccnc1`, the Potency result was “inactive”.

`CNCCCN1c2ccccc2CCc2ccccc21`: the Potency result was “inactive”.

`CC(C)COCC(CN(Cc1ccccc1)c1ccccc1)N1CCCC1` (stereo unspecified): the Potency entry is “inactive”.

Regarding `CCOC(=O)c1cnc2c(cnn2CC)c1NN=C(C)C`, the Potency entry was “inactive”.

Take `CNC1(C)C2CCC(C2)C1(C)C` (stereo unspecified): the Potency result is “inactive”.

With `c1cc(CN2CCCCC2)cc(OCCCNc2nc3ccccc3s2)c1`, the Potency result was “inactive”.

With `CCN1CCc2nc(N)oc2CC1`, the Potency result is “inactive”.

Regarding `NC1=NCC2c3ccccc3Cc3ccccc3N12` (stereo unspecified), the Potency entry is “inactive”.

For the compound `CNCCC(Oc1ccccc1OC)c1ccccc1` (stereo unspecified), the Potency result is “inactive”.

As for `C[C@@H](O)[C@H]1C(=O)N2C(C(=O)O)=C(SCCN=CN)C[C@H]12`, the Potency result was “inactive”.

Consider `COc1cc(C(=O)OCCCN2CCCN(CCCOC(=O)c3cc(OC)c(OC)c(OC)c3)CC2)cc(OC)c1OC`, for which the Potency entry is “inactive”.

Take `C(=C\c1ccccc1)/CN1CCN(C(c2ccccc2)c2ccccc2)CC1`: the Potency result is “inactive”.

For `O=C(CCNNC(=O)c1ccncc1)NCc1ccccc1`, the Potency entry was “inactive”.

On to `CN(C)CCCN1c2ccccc2Sc2ccccc21`, for which the Potency result was “inactive”.

Take `C[C@]12CC[C@@H]3c4ccc(O)cc4C[C@@H](CCCCCCCCCS(=O)CCCC(F)(F)C(F)(F)F)[C@H]3[C@@H]1CC[C@@H]2O` (stereo partly specified): the Potency entry was “inactive”.

`c1cnc(N2CCN(Cc3ccc4c(c3)OCO4)CC2)nc1`: the Potency entry is “inactive”.
